Test results taken from PubChem BioAssay AID1159580 (chemical genetic matrix, 2015).
Several values for one entry are separate records, joined by “and”; a condition that tells them apart may be missing. Equal entries are not always repeated. Screen size: about 5,500 compounds; about 2,000 (36%) were called active. Roughly 18% stayed inconclusive and do not appear here. Cut-off read from the data, not from the text of the source: active = normalized growth mostly below about 0.91 (no sharp cut-off); inconclusive = no clear call, values can overlap the other calls; inactive = mostly above about 0.92. Some of the results follow.

Test: chemical genetic growth profiling, strain panel (AID 1159580);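 note: tested at 20 µM; growth read once vehicle control cultures reached saturation at 30 °C; 1 = growth at the plate median or of vehicle wells; lower values mean less growth of the strain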
Conditions: growth OD
[1] = S. cerevisiae deletion strains, locus YAL013W, strain DEP1, stronger effect = lower value
[2] = S. cerevisiae deletion strains, locus YAL040C, strain CLN3, stronger effect = lower value
[3] = S. cerevisiae deletion strains, locus YCL061C, strain MRC1 (second series), stronger effect = lower value
[4] = S. cerevisiae deletion strains, locus YDR150W, strain NUM1, stronger effect = lower value
[5] = S. cerevisiae deletion strains, locus YDR363W, strain ESC2, stronger effect = lower value
[6] = S. cerevisiae deletion strains, locus YER002W, strain NOP16, stronger effect = lower value
[7] = S. cerevisiae deletion strains, locus YGR078C, strain PAC10, stronger effect = lower value
[8] = S. cerevisiae deletion strains, locus YJR075W, strain HOC1, stronger effect = lower value
[9] = S. cerevisiae deletion strains, locus YMR307W, strain GAS1, stronger effect = lower value
[10] = S. cerevisiae deletion strains, locus YNL175C, strain NOP13, stronger effect = lower value
[11] = S. cerevisiae deletion strains, locus YNL197C, strain WHI3, stronger effect = lower value
[12] = S. cerevisiae deletion strains, locus YNL224C, strain SQS1, stronger effect = lower value
[13] = S. cerevisiae deletion strains, locus YOR083W, strain WHI5 (second series), stronger effect = lower value
[14] = S. cerevisiae deletion strains, locus YNL153C, strain GIM3, stronger effect = lower value

Measured: normalized growth

CC(=O)[C@@]1(O)CC[C@H]2[C@@H]3CCC4=CC(=O)CC[C@]4(C)[C@H]3CC[C@@]21C
inactive: [1] 0.961 | [2] 0.947 | [3] 0.985 | [4] 1 | [5] 0.996 | [6] 0.967 | [7] 0.975 | S. cerevisiae deletion strains, locus YGR229C, strain SMI1, stronger effect = lower value 1.01 | [8] 0.984 | [9] 0.979 | [10] 0.97 | [11] 0.966 | [12] 0.957 | [13] 1.03

C[C@]12CCC(=O)C=C1CC[C@@H]1[C@@H]2CC[C@@]2(C)[C@H]1CC[C@]2(O)C(=O)CO
inactive: [1] 1.02 | [2] 1 | [3] 0.994 | [4] 0.994 | [5] 0.948 | [6] 0.98 | [8] 1 | [9] 1.01 | [14] 0.938 | [10] 0.969 | [11] 0.975 | [12] 0.992 | [13] 0.966 | S. cerevisiae deletion strains, locus YPL241C, strain CIN2, stronger effect = lower value 1

O=C(O)c1cc([N+](=O)[O-])ccc1NCCCc1ccccc1
active: S. cerevisiae deletion strains, locus YDL185W, strain tfp1, stronger effect = lower value 0.868 | S. cerevisiae deletion strains, locus YER155C, strain BEM2, stronger effect = lower value 0.915 | S. cerevisiae deletion strains, locus YGL078C, strain dbp3, stronger effect = lower value 0.895 | S. cerevisiae deletion strains, locus YHR094C, strain hxt1, stronger effect = lower value 0.921 | S. cerevisiae deletion strains, locus YIL125W, strain kgd1, stronger effect = lower value 0.861 | S. cerevisiae deletion strains, locus YIR030C, strain dcg1, stronger effect = lower value 0.918 | S. cerevisiae deletion strains, locus YKL009W, strain mrt4, stronger effect = lower value 0.707 | S. cerevisiae deletion strains, locus YKL068W, stronger effect = lower value 0.873 | S. cerevisiae deletion strains, locus YKL085W, strain MDH1 (second series), stronger effect = lower value 0.848 | S. cerevisiae deletion strains, locus YKL085W, strain MDH1, stronger effect = lower value 0.848 | S. cerevisiae deletion strains, locus YMR078C, strain ctf18, stronger effect = lower value 0.903 | S. cerevisiae deletion strains, locus YNL250W, strain rad50, stronger effect = lower value 0.851 | S. cerevisiae deletion strains, locus YNL271C, strain bni1, stronger effect = lower value 0.874 | S. cerevisiae deletion strains, locus YNL298W, strain CLA4, stronger effect = lower value 0.753 | S. cerevisiae deletion strains, locus YOL147C, strain pex11, stronger effect = lower value 0.931 | S. cerevisiae deletion strains, locus YPR119W, strain clb2, stronger effect = lower value 0.924 | S. cerevisiae deletion strains, locus YPR141C, strain kar3, stronger effect = lower value 0.872
inactive: [1] 0.994 | [2] 0.958 | S. cerevisiae deletion strains, locus YBR021W, strain FUR4, stronger effect = lower value 0.892 | S. cerevisiae deletion strains, locus YBR229C, strain ROT2, stronger effect = lower value 0.959 | S. cerevisiae deletion strains, locus YCL029C, strain bik1, stronger effect = lower value 0.931 | [3] 1.01 | S. cerevisiae deletion strains, locus YDL035C, strain GPR1, stronger effect = lower value 0.953 | S. cerevisiae deletion strains, locus YDL074C, strain BRE1, stronger effect = lower value 0.972 | S. cerevisiae deletion strains, locus YDL101C, strain DUN1, stronger effect = lower value 0.984 | S. cerevisiae deletion strains, locus YDL134C, strain PPH21, stronger effect = lower value 0.966 | S. cerevisiae deletion strains, locus YDL192W, strain arf1, stronger effect = lower value 0.941 | S. cerevisiae deletion strains, locus YDR101C, strain arx1, stronger effect = lower value 0.933 | [4] 1.01 | S. cerevisiae deletion strains, locus YDR162C, strain NBP2, stronger effect = lower value 0.953 | S. cerevisiae deletion strains, locus YDR318W, strain mcm21, stronger effect = lower value 0.939 | [5] 0.987 | S. cerevisiae deletion strains, locus YDR388W, stronger effect = lower value 0.928 | S. cerevisiae deletion strains, locus YDR502C, strain sam2, stronger effect = lower value 0.94 | S. cerevisiae deletion strains, locus YEL061C, strain CIN8, stronger effect = lower value 0.97 | [6] 0.954 | S. cerevisiae deletion strains, locus YER110C, stronger effect = lower value 0.932 | S. cerevisiae deletion strains, locus YER167W, strain BCK2, stronger effect = lower value 0.943 | S. cerevisiae deletion strains, locus YGL086W, strain mad1, stronger effect = lower value 0.985 | S. cerevisiae deletion strains, locus YGL248W, strain PDE1, stronger effect = lower value 0.984 | [7] 0.986 | S. cerevisiae deletion strains, locus YGR135W, strain pre9, stronger effect = lower value 0.933 | S. cerevisiae deletion strains, locus YGR252W, strain gcn5, stronger effect = lower value 0.893 | S. cerevisiae deletion strains, locus YHR030C, strain SLT2, stronger effect = lower value 0.941 | S. cerevisiae deletion strains, locus YHR079C, strain IRE1 (second series), stronger effect = lower value 0.934 | S. cerevisiae deletion strains, locus YHR129C, strain ARP1, stronger effect = lower value 0.952 | S. cerevisiae deletion strains, locus YHR200W, strain rpn10, stronger effect = lower value 0.922 | S. cerevisiae deletion strains, locus YIL066C, strain RNR3, stronger effect = lower value 0.983 | S. cerevisiae deletion strains, locus YIL073C, strain SPO22, stronger effect = lower value 0.829 | S. cerevisiae deletion strains, locus YJL095W, strain BCK1, stronger effect = lower value 1.01 | S. cerevisiae deletion strains, locus YJL134W, strain LCB3, stronger effect = lower value 0.944 | S. cerevisiae deletion strains, locus YJL168C, strain set2, stronger effect = lower value 0.94 | S. cerevisiae deletion strains, locus YJL187C, strain SWE1 (second series), stronger effect = lower value 0.996 | S. cerevisiae deletion strains, locus YJR043C, strain POL32, stronger effect = lower value 0.987 | [8] 1 | S. cerevisiae deletion strains, locus YKL190W, strain CNB1, stronger effect = lower value 0.967 | S. cerevisiae deletion strains, locus YKR001C, strain vps1, stronger effect = lower value 0.934 | S. cerevisiae deletion strains, locus YLR039C, strain RIC1, stronger effect = lower value 0.973 | S. cerevisiae deletion strains, locus YLR058C, strain SHM2, stronger effect = lower value 0.964 | S. cerevisiae deletion strains, locus YLR102C, strain apc9, stronger effect = lower value 0.93 | S. cerevisiae deletion strains, locus YLR262C, strain YPT6, stronger effect = lower value 0.933 | S. cerevisiae deletion strains, locus YLR268W, strain sec22, stronger effect = lower value 0.957 | S. cerevisiae deletion strains, locus YLR330W, strain CHS5, stronger effect = lower value 0.927 | S. cerevisiae deletion strains, locus YLR342W, strain FKS1 (second series), stronger effect = lower value 0.952 | S. cerevisiae deletion strains, locus YLR371W, strain rom2, stronger effect = lower value 0.951 | S. cerevisiae deletion strains, locus YLR418C, strain cdc73, stronger effect = lower value 0.901 | S. cerevisiae deletion strains, locus YML016C, strain PPZ1, stronger effect = lower value 0.958 | S. cerevisiae deletion strains, locus YML032C, strain rad52, stronger effect = lower value 0.968 | S. cerevisiae deletion strains, locus YML124C, strain tub3, stronger effect = lower value 0.935 | S. cerevisiae deletion strains, locus YMR223W, strain ubp8, stronger effect = lower value 0.945 | S. cerevisiae deletion strains, locus YMR263W, strain SAP30, stronger effect = lower value 1.01 | [9] 0.945 | S. cerevisiae deletion strains, locus YNL067W, strain RPL9B, stronger effect = lower value 0.998 | S. cerevisiae deletion strains, locus YNL128W, strain TEP1, stronger effect = lower value 0.974 | [14] 1.03 and 0.971 | [10] 0.95 | [11] 0.949 | [12] 0.945 | S. cerevisiae deletion strains, locus YNL233W, strain BNI4, stronger effect = lower value 1 | S. cerevisiae deletion strains, locus YNL307C, strain MCK1, stronger effect = lower value 0.939 | S. cerevisiae deletion strains, locus YNL322C, strain KRE1, stronger effect = lower value 0.968 | S. cerevisiae deletion strains, locus YNR052C, strain pop2, stronger effect = lower value 0.949 | S. cerevisiae deletion strains, locus YOL006C, strain TOP1, stronger effect = lower value 1.07 | S. cerevisiae deletion strains, locus YOL012C, strain htz1 0.889 | S. cerevisiae deletion strains, locus YOR061W, strain CKA2, stronger effect = lower value 0.972 | S. cerevisiae deletion strains, locus YOR069W, strain VPS5, stronger effect = lower value 0.958 | [13] 0.978 | S. cerevisiae deletion strains, locus YOR136W, strain idh2, stronger effect = lower value 0.993 | S. cerevisiae deletion strains, locus YOR144C, strain elg1, stronger effect = lower value 0.939 | S. cerevisiae deletion strains, locus YOR184W, strain ser1, stronger effect = lower value 0.948 | S. cerevisiae deletion strains, locus YOR316C, strain cot1, stronger effect = lower value 0.945 | S. cerevisiae deletion strains, locus YPL055C, strain LGE1, stronger effect = lower value 1.01 and 1.02 | S. cerevisiae deletion strains, locus YPR163C, strain tif3, stronger effect = lower value 0.925 | S. cerevisiae deletion strains, locus YPR167C, strain met16, stronger effect = lower value 0.943 | S. cerevisiae deletion strains, strain wtn01, stronger effect = lower value 0.967 | S. cerevisiae strains, strain wild type, stronger effect = lower value 0.963
